Results on ten molecules are retold here after PubChem BioAssay (EPA / NIEHS).

Inconclusive results are not listed. The source made the active and inactive calls. The calls were made as follows, unless noted: active = hit-call score of the fitted dose curve at least 0.9, where 1 is the maximum; inconclusive = response in the unintended direction; inactive = score below 0.9.

Experiment [1] in a line: Tanguay_ZF_120hpf_SOMI_legacy: (Legacy) Oregon State University Tanguay Lab 120 Hour Post-fertilization zebrafish Assay for Somite Malformation (AID 2283647). A digest of the protocol: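 Read-out: presence or absence of somite malformation in 120 hpf larvae, gain-of-signal relative to DMSO baseline. Embryos lacked chorion (pronase, 4 hpf) and were exposed statically from 6 hpf at 28C; dead larvae not scored.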

A short description of experiment [2]: Tanguay_ZF_120hpf_PFIN_legacy: (Legacy) Oregon State University Tanguay Lab 120 Hour Post-fertilization zebrafish Assay for Pectoral Fin Malformation (AID 2283648).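 Also: each larva judged yes or no for fin defect by brightfield with dead larvae skipped.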 A digest of the protocol: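 5D WT zebrafish; pronase dechorionation 4 hpf; 1 embryo/well at 6 hpf; static exposure to 120 hpf, 28C, sealed, foil-covered; final DMSO 0.64% v/v; 5 uM trimethyltin chloride positive control; fin defect scored yes/no.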

A short description of experiment [3]: Tanguay_ZF_120hpf_CFIN_legacy: (Legacy) Oregon State University Tanguay Lab 120 Hour Post-fertilization zebrafish Assay for Caudal Fin Malformation (AID 2283649). In short, it runs like this:
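Binary presence or absence of caudal fin malformation at 120 hpf, read by brightfield microscopy, with DMSO as baseline. Larvae came from 5D wild-type embryos exposed statically from 6 hpf at 28C after pronase dechorionation.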

Experiment [4] in a line: Tanguay_ZF_120hpf_PIG_legacy: (Legacy) Oregon State University Tanguay Lab 120 Hour Post-fertilization zebrafish Assay for Pigmentation Malformation (AID 2283650). In short, it runs like this:
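Pronase dechorionation at 4 hpf; embryos plated at 6 hpf, one per well; static exposure, sealed and foil-covered, 28C, to 120 hpf; pigmentation read by brightfield, binary; DMSO 0.64% baseline, 5uM trimethyltin chloride positive control.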

Experiment [5] can be described thus: Tanguay_ZF_120hpf_CIRC_legacy: (Legacy) Oregon State University Tanguay Lab 120 Hour Post-fertilization zebrafish Assay for Circulatory Malformation (AID 2283651). In short, it runs like this: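 Using wild-type Tropical 5D zebrafish, we exposed dechorionated embryos from 6 to 120 hpf in embryo medium with 0.64% DMSO. Circulatory defects were scored as present or absent; 5uM trimethyltin chloride served as positive control.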

Experiment [6] can be described thus: Tanguay_ZF_120hpf_SWIM_legacy: (Legacy) Oregon State University Tanguay Lab 120 Hour Post-fertilization zebrafish Assay for Swim Bladder Malformation (AID 2283654).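 Also: swim bladder malformation in each larva scored yes or no under brightfield.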 A digest of the protocol: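 Embryos lacking chorions were exposed individually and statically to test chemical from 6 to 120 hpf at 28C, with 0.64% DMSO as vehicle. At 120 hpf, swim bladder malformation was recorded as present or absent by brightfield microscopy.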

A short description of experiment [7]: Tanguay_ZF_120hpf_TRUN_legacy: (Legacy) Oregon State University Tanguay Lab 120 Hour Post-fertilization zebrafish Assay for Truncated Body (AID 2283655). In short, it runs like this: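 Truncated body is recorded as a binary endpoint at 120 hpf by brightfield imaging of wild-type 5D larvae. Exposure runs statically from 6 hpf at 28C with 0.64% DMSO; embryos dying earlier are not scored.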

The nature of experiment [8]: Tanguay_ZF_120hpf_NC_legacy: (Legacy) Oregon State University Tanguay Lab 120 Hour Post-fertilization zebrafish Assay for Notochord and Tail Malformation (AID 2283656). In short, it runs like this: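 Dechorionated 5D zebrafish, 1/well from 6 hpf; static exposure to 120 hpf, 28C, sealed, dark; final DMSO 0.64% v/v. NC scored binary (present/absent); dead embryos not scored. Fit vs DMSO baseline, gain direction.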

The nature of experiment [9]: Tanguay_ZF_120hpf_TR_legacy: (Legacy) Oregon State University Tanguay Lab 120 Hour Post-fertilization zebrafish Assay for Touch Response (AID 2283667). In short, it runs like this: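 5D WT embryos; static exposure to 120 hpf, 28C, sealed/dark; DMSO 0.64% v/v final. TR scored present/absent; dead embryos excluded. Pos ctrl 5uM trimethyltin chloride.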
The test system of experiment [10] is Thyroperoxidase (TPO), gene 54314. Kind of experiment: CCTE_Simmons_AUR_rTPO: CCTE's Amplex UltraRed Assay for Thyroperoxidase (TPO) Inhibition, Simmons Lab (AID 2283662).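 As to AC50: potency for loss of signal meaning inhibition of peroxidase activity.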 In short, it runs like this: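 Rat thyroid microsomes (5 ug protein) were incubated with test compound (8 concentrations, 5 nM–87.5 uM final, 0.5% DMSO), 25 uM Amplex UltraRed and 300 uM H2O2 in 200 mM phosphate buffer for 30 min at 37C in the dark; fluorescence read at 544/590 nm.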

The nature of experiment [11]: CCTE_Simmons_CellTiterGLO_HEK293T: Viability Assessment in CCTE's Assays for Thyroperoxidase (TPO) Inhibition, Simmons Lab (AID 2283665).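 Also: cells exposed to compound for 24 h before readout; actives reduce ATP signal below DMSO vehicle meaning cytotoxicity.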 A digest of the protocol: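 Cytotoxicity counter-screen: human HEK293T cells in low-serum (1% FBS) medium receive test chemical, 5 nM to 87.5 uM final, for 24 h; ATP is quantified by luciferase luminescence.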
Experiment [12] is described as follows: STM_H9_OrnithineISnorm_perc: Stemina devTOX quickPredict H9 human embryonic stem cell (hESC)-based Assay for Ornithine (ORN) Metabolite Biomarker, Normalized (AID 2283712; active = hit-call score of the fitted dose curve at least 0.9, where 1 is the maximum; inactive = score below 0.9;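 also: ornithine released into spent medium during last day measured by mass spectrometry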). In short, it runs like this:
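Cells: undifferentiated H9 hESC. Dosing: 72 h, media replaced every 24 h. Sample: final 24-h conditioned media, 40% acetonitrile. Read: UPLC-HRMS ornithine area vs 13C standard, % DMSO control.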

Experiment [13] can be described thus: STM_H9_CystineISnorm_perc: Stemina devTOX quickPredict H9 human embryonic stem cell (hESC)-based Assay for Cystine (CYSS) Metabolite Biomarker, Normalized (AID 2283713; active = hit-call score of the fitted dose curve at least 0.9, where 1 is the maximum; inactive = score below 0.9). In short, it runs like this:
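Secreted cystine was measured by UPLC-HRMS in H9 hESC medium after 72h compound exposure with 24-hourly replenishment. Values are standard-normalized areas relative to 0.1% DMSO.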

A short description of experiment [14]: STM_H9_OrnCyssISnorm_ratio: Stemina devTOX quickPredict H9 human embryonic stem cell (hESC)-based Assay for Ornithine (ORN):Cystine (CYSS) Ratio (AID 2283714). A digest of the protocol:
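Steps: H9 hESCs in pluripotent state dosed 72h, medium plus compound renewed every 24h; conditioned medium from the final 24h deproteinized in 40% acetonitrile; ORN and CYSS quantified by UPLC-HRMS with C13 spike-ins; ratio relative to vehicle.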

Experiment [15] is described as follows: CCTE_Padilla_ZF_144hpf_TERATOSCORE: (Legacy) CCTE's 144 Hour Post-fertilization zebrafish Assay Teratoscore, Padilla Lab (AID 2283679; active = hit-call score of the fitted dose curve at least 0.9, where 1 is the maximum; inactive = score below 0.9;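 also: zebrafish embryos with chorions exposed by immersion from 6-8 hpf to 5 dpf with daily renewal; teratogenicity score from eye scoring of death hatching and malformations at 144 hpf; higher score means more developmental defects relative to DMSO baseline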). A digest of the protocol: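 Larvae scored by eye at 144 hpf for death, hatching and malformations after a day in clean Hanks'. Before that, daily-renewed exposure at 80 uM (0.4% DMSO, 26C) from roughly 6-8 hpf through 5 dpf, 4 embryos per chemical.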

Read-out in experiment [16]: kallikrein-3 (KLK3), KLK3 (gene 354)
Kind of experiment: LTEA_HepaRG_KLK3: Life Technologies and Expression Analysis (LTEA) Assay for kallikrein-3 (KLK3) using HepaRG (AID 2283652; active = hit-call score of the fitted dose curve at least 0.9, where 1 is the maximum; inactive = score below 0.9). The settings on record: mRNA level, 48 h; actives raise or lower the signal. In short, it runs like this: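 Differentiated human HepaRG cells in serum-free induction medium exposed 48 h in duplicate, eight-point half-log series from 100 uM in 0.5% DMSO. KLK3 mRNA by qRT-PCR, normalised to ACTB, GAPDH, POLR2A; bidirectional fit versus DMSO.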

Read-out in experiment [17]: solute carrier (SLC22A6), SLC22A6 (gene 9356)
Put plainly: LTEA_HepaRG_SLC22A6: Life Technologies and Expression Analysis (LTEA) Assay for solute carrier (SLC22A6) using HepaRG (AID 2283653; active = hit-call score of the fitted dose curve at least 0.9, where 1 is the maximum; inactive = score below 0.9). The settings on record: mRNA level, 48 h; actives raise or lower the signal. In short, it runs like this: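 Read-out is SLC22A6 transcript level by qRT-PCR, normalised to three housekeeping genes and fitted for gain or loss relative to 0.5% DMSO vehicle. Human HepaRG cells received chemicals at up to 100 uM for 48 h.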

Read-out in experiment [18]: solute carrier (SLC10A1), SLC10A1 (gene 6554)
Put plainly: LTEA_HepaRG_SLC10A1: Life Technologies and Expression Analysis (LTEA) Assay for solute carrier (SLC10A1) using HepaRG (AID 2283657; active = hit-call score of the fitted dose curve at least 0.9, where 1 is the maximum; inactive = score below 0.9). The note with it: mRNA level, 48 h; actives raise or lower the signal. In short, it runs like this: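 Transcript levels were measured by qRT-PCR after human HepaRG cells received test chemical for 48 hours, up to 100 uM in half-log dilutions. Values come from bidirectional concentration-response fitting relative to 0.5% DMSO vehicle.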

Read-out in experiment [19]: matrix metalloproteinase-1 (MMP1), MMP1 (gene 4312)
Kind of experiment: LTEA_HepaRG_MMP1: Life Technologies and Expression Analysis (LTEA) Assay for matrix metalloproteinase-1 (MMP1) using HepaRG (AID 2283658; active = hit-call score of the fitted dose curve at least 0.9, where 1 is the maximum; inactive = score below 0.9). The settings on record: mRNA level, 48 h; actives raise or lower the signal. In short, it runs like this:
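HepaRG, ~100,000 cells/well, 48 h pre-culture; serum-free induction medium; test chemical 8 conc (max 100 uM, half-log), duplicate, 48 h; 0.5% DMSO; qRT-PCR MMP1, housekeeping-normalized; gain/loss fit vs DMSO.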

Read-out in experiment [20]: Cytochrome P450 (CYP24A1_1), CYP24A1 (gene 1591)
Kind of experiment: LTEA_HepaRG_CYP24A1_1: Life Technologies and Expression Analysis (LTEA) Assay for Cytochrome P450 (CYP24A1_1) using HepaRG (AID 2283671; active = hit-call score of the fitted dose curve at least 0.9, where 1 is the maximum; inactive = score below 0.9). The settings on record: mRNA level, 48 h; actives raise or lower the signal. A digest of the protocol: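 In this test, gene induction or suppression of CYP24A1 in human HepaRG liver cells is measured by qRT-PCR after 48 h chemical treatment (eight concentrations, maximum 100 uM). Values are fitted bidirectionally relative to DMSO.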

Turning to `c1ccc2ccccc2c1`, the result in experiment [1], in experiment [2], in experiment [3], in experiment [4], in experiment [5] and in experiment [6] was inactive. In addition, the outcome in experiment [7], in experiment [8] and in experiment [9] was inactive.
Turning to `CC[C@@H]1C[C@H](N(Cc2cc(C(F)(F)F)cc(C(F)(F)F)c2)C(C)=O)c2cc(C(F)(F)F)ccc2N1C(=O)OC(C)C`, the outcome in experiment [1], in experiment [2], in experiment [3], in [5] and in experiment [6] was inactive.
Take `Cc1c2ccccc2c(C)c2c1ccc1ccccc12`: the call in experiment [1], in experiment [2], in [5], in experiment [7], in [8] and in experiment [10] was inactive. The outcome in experiment [9] and in experiment [12] was inactive. Besides, the AC50 is 25.8 µM (active) in [3], 17.2 µM (active) in [11], 5 µM (active) in [13] and 5 µM (active) in [14].
As to `CCOC(=O)O[C@H](C)OC(=O)c1ccc2c(c1)cc(C(=O)NC1CCN(C(C)C)CC1)n2Cc1cc(-c2ccc(Cl)s2)on1`, the result in [1], in [2], in experiment [3], in experiment [5], in [7] and in experiment [8] was inactive. For the same molecule, the call in experiment [9], in experiment [12] and in [13] was inactive. Also, the AC50 was 9.93 µM (active) in experiment [10] and 2.11 µM (active) in experiment [11].
Consider `CCCCCCCCCCCO`, for which the outcome in experiment [2], in [3], in experiment [5], in experiment [6], in experiment [7] and in experiment [9] was inactive. Also, in experiment [15], the AC50 was 62.4 µM (active).
Consider `CC[C@H](NC(=O)c1cc(F)ccc1NS(=O)(=O)c1cccc2cccnc12)c1ccccc1`, for which the outcome in experiment [2], in experiment [3], in experiment [5], in [6], in experiment [7] and in experiment [8] was inactive. The call in experiment [9], in experiment [12] and in experiment [13] was inactive.
As for `CCCCCCCC[Si](OCC)(OCC)OCC`, the molecule was called inactive in experiment [1], in experiment [3], in experiment [6], in experiment [7], in [8] and in experiment [9].
For `CC/C(=C(/CC)c1ccc(O)cc1)c1ccc(O)cc1`, the result in experiment [2], in experiment [3], in [5], in [6], in experiment [12] and in [13] was inactive. The result in [14] was inactive. The AC50 was 5.22 µM (active) in [10] and 8.59 µM (active) in [11].
On to `NCc1cccc(C2CCN(C(=O)c3ccc(C#Cc4ccccc4F)o3)CC2)c1`, for which the call in experiment [1], in experiment [3], in experiment [6], in [7], in experiment [8] and in experiment [10] was inactive. Moreover, the molecule was classed as inactive in [9]. Besides, in experiment [11], the AC50 is 9.98 µM (active).
Consider `CCCOC(=O)c1cc(O)c(O)c(O)c1`, for which the result in [1], in [2], in [5], in experiment [16], in [17] and in [6] was inactive. Also, the molecule was classed as inactive in experiment [7], in experiment [8], in [18], in [19], in experiment [9] and in experiment [20]. Moreover, the values for the AC50 in experiment [10] and in experiment [11] were 0.772 µM (active) and 22.6 µM (active), respectively.
